Only some compounds are listed: those with a hit (about 10% of all), similar ones and a draw of the others.
SW480 rerep: A quantitative high throughput screen for small molecules that induce DNA re-replication in SW480 colon adenocarcinoma cells | SW480 DNA re-replication, Hoechst DNA content imaging, 48 h | Potency, µM (titrated, usually from 46.1 µM), most hits filed as activators | 1.8% of 340,000 active | AID 624297, 2012; further: nearly all actives have a fitted effect of over 55% in size
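Readout is total intensity of Hoechst-stained nuclei, excited at 405 nm and collected at 500-530 nm. Compound treatment lasted 48 hr at 37 C in 5% CO2 before staining.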
VP16 counter: VP16 counterscreen qHTS for inhibitors of ROR gamma transcriptional activity | Drosophila S2 Gal4-VP16 UAS-luciferase, luminescence, 20 h | Potency, µM (top dose mostly 53.6 µM), hits mostly inhibitors | 3.5% of 310,000 active | AID 2546, 2010;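 further: Gal4-VP16 expression switched on by copper sulfate through the metallothionein promoter; nearly all actives have a fitted effect of over 50% in size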
ELG1 repair inh: qHTS screen for small molecules that inhibit ELG1-dependent DNA repair in human embryonic kidney (HEK293T) cells expressing luciferase-tagged ELG1. HEK293T ELG1-luciferase reporter, luminescence, 16 h; DNA damage induced by 5-fluorouridine. Potency, µM (titrated, usually from 46.1 µM), hits mostly inhibitors. 2.3% of 330,000 active. AID 504467, 2011; further: nearly all actives have a fitted effect of over 55% in size
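HEK293T cells expressing luciferase-tagged ELG1 (2,000/well) received 5-Fluorouridine plus compound or DMSO for 16 hr at 37 °C. Luciferase was read by ONE-Glo luminescence after 30 min at room temperature.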
MCF10A rerep: A quantitative high throughput screen for small molecules that induce DNA re-replication in MCF 10a normal breast cells | MCF 10A DNA re-replication, Hoechst nuclear intensity, 48 h | 2.9% of 350,000 active | Potency, µM (top dose mostly 46.1 µM), usual class: activators; further: nearly all actives have a fitted effect of over 50% in size
RORg inh: qHTS for inhibitors of ROR gamma transcriptional activity. Nuclear receptor ROR-gamma (Mus musculus), P51450. Drosophila S2 Gal4-RORgamma UAS-luciferase reporter, 20 h. Potency, µM (highest dose often 53.6 µM), actives largely listed as inhibitors. 5.4% of 310,000 active. AID 2551, 2010; further: nearly all actives have a fitted effect of over 60% in size
Target sequence (P51450 whole entry, looked up, the tested form may be a part): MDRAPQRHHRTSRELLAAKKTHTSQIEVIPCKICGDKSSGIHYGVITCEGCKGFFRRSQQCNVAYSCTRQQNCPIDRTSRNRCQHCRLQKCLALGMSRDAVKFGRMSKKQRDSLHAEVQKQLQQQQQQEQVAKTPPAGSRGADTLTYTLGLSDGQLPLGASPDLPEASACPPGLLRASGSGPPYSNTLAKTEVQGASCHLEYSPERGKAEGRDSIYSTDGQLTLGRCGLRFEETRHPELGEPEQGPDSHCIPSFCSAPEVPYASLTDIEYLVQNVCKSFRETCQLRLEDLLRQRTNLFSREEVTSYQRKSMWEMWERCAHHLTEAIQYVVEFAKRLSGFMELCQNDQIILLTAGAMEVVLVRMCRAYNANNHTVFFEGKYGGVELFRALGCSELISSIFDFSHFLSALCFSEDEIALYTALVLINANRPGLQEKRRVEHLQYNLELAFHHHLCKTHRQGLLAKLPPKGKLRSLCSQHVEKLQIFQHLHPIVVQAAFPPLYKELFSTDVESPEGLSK
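A Gal4/UAS one-hybrid system in insect cells: metallothionein-promoter Gal4–ROR gamma fusion plus Photinus luciferase reporter. Copper sulfate 700 uM final, 20 hr ambient incubation, luminescent detection after 10 min with reagent.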
A number is an active result; - = inactive; ? = inconclusive; . = no result shown; [ ] = remark or other dose. The call rests on the fitted dose curve; in most records, active means well fitted curve in the direction sought with a large enough effect; inconclusive means small, poorly fitted or top-dose-only effect, or another doubt; inactive means no such curve, though single readings can be large; an effect the other way counts as inactive or inconclusive.

SMILES	SW480 rerep	VP16 counter	ELG1 repair inh	MCF10A rerep	RORg inh
CN(C)N1C(N)=C(C#N)C(c2cccc3ccccc23)C2=C1CC(c1ccccc1)CC2=O (stereo unspecified)	?	-	16µM	15µM	-
COc1ccc(-c2csc(NC(=O)CSCc3c(C)noc3C)n2)c(OC)c1	-	.	?	-	.
CCN(CC(=O)NCc1ccc(Cl)cc1)C(=O)CCOc1ccc(C)cc1	?	.	-	-	.
CCOc1ccc(NC(=O)CN(C)C(=O)c2ccccc2CCc2ccccc2)cc1OCC	-	.	7.3µM	?	.
COc1ccccc1-c1ocnc1C(=O)N1CCN(S(=O)(=O)c2ccc(NC(C)=O)cc2)CC1	-	-	-	-	-
Cc1[nH]c2ccccc2c1/C=N/NC(=O)C1CC1(c1ccccc1)c1ccccc1 (stereo unspecified)	?	?	?	23µM	?
N#Cc1c(C(F)(F)F)cc(-c2cccs2)nc1SC(C(=O)O)c1ccccc1 (stereo unspecified)	-	.	.	21µM	.
CC(=O)c1cnc2ncnn2c1C	-	-	-	-	-
O=C(CSc1ncnc2sc3c(c12)CCCCC3)NCc1ccco1	?	-	-	4µM	-
O=C(CN1CCCCC1)Nc1nnc(-c2ccccc2)s1	-	-	?	-	-[10 µM]
Cc1ccc(Cn2nnnc2CN2CCC(NC(=O)c3ccc(Br)cc3)CC2)cc1	-	-	21µM	-	-
CC(C)CC(=O)NC(=S)NCCc1ccccc1	-[9.22 µM]	7.9µM	-	-	1.8µM
O=C(NC(=S)Nc1ccc2c(c1)OCCO2)c1cccc(Br)c1	-	?	?	-	5.01µM
COc1cccc(-n2c(CN3CCN(c4cccc(C)c4)C(C)C3)nc3ccc([N+](=O)[O-])cc3c2=O)c1 (stereo unspecified)	-	-	12µM	-	-[10 µM]
CCc1nnc(NS(=O)(=O)c2ccc(NC(=O)c3ccccc3)cc2)s1	-	-	-	-	-
O=C(NC1CCCCC1)c1cc(C(=O)c2ccccc2Br)c[nH]1	-	-	-	?	-
CC(C)CCn1c(Oc2ccc(Cl)cc2)nc2c1c(=O)n(C)c(=O)n2C	-	-	21µM	-	-
Fc1ccc2nc(Nc3nc4c(F)cc(F)cc4s3)sc2c1	-	6.31µM	?	14.6µM	8.91µM
COc1cccc(CNC(=O)c2cccc(S(=O)(=O)N3CCN(c4ccc(F)cc4)CC3)c2)c1	-	.	?	-	.
CN(C)S(=O)(=O)c1cccc(NC(=O)COC(=O)/C=C/c2ccc([N+](=O)[O-])cc2)c1	-	-	-	-	-
Cc1ccc(CNC(=O)C2CC(c3cc(C(F)(F)F)cc(C(F)(F)F)c3)=NO2)o1 (stereo unspecified)	?	-	-	9.2µM	-
O=c1[nH]nc(-c2ccccc2)c2ccccc12	-	-	?	-	-
N#CC1(NC(=O)COC(=O)C2=COCCO2)CCCCC1	-	.	-	-	.
CCc1ccc(Nc2n[n+](-c3ccccc3)c(-c3cc(OC)c(OC)cc3Br)s2)cc1	-	-	-	-	10µM
COc1ccc(/C=N/NC(=O)c2ccncc2)cc1CSc1nc2ccccc2s1	?	6.3µM	?	?	7.1µM
SMILES	SW480 rerep	VP16 counter	ELG1 repair inh	MCF10A rerep	RORg inh
CCCc1nc2ccccc2c(=O)n1/N=C/c1c(C)[nH]n(-c2ccc(C)cc2)c1=O	?	?	?	-	13µM
O=c1c2ccccc2nc(-c2ccccc2)n1CCN1CCOCC1	-	-	-	-	-
CCOc1ccccc1NC(=O)/C=C/C(N)=O	-	5.6µM	-	-	4.5µM
CCCNC(=O)C1CC(c2ccc(C(F)(F)F)cc2)=NO1 (stereo unspecified)	-	-	?	-	-
COc1ccc(-c2csc3ncnc(Sc4nnnn4C)c23)cc1	-	.	?	?	.
Nc1ncnc2c(C3OC(CO)C(O)C3O)c[nH]c12 (stereo unspecified)	0.21µM	.	.	?	.
N#Cc1ccsc1NC(=O)COC(=O)CCCSc1nc2ccccc2s1	-	5µM	-	-	?
CCN(Cc1nc2cc(Cl)ccc2c(=O)[nH]1)C(=O)c1cccc(NC(=O)c2cccs2)c1	-	.	16µM	-	.
CCCOc1ccc(N2CC(C(=O)Nc3ccccc3C(=O)NCc3ccco3)CC2=O)cc1 (stereo unspecified)	-	-	18µM	-	-
O=C(CSc1nc(-c2ccccc2)cc(C(F)(F)F)n1)NCc1cccs1	-	?	-	6.5µM	-[10 µM]
Cc1cc(C)c2sc(NC(=O)C3CC3)nc2c1	-	-	?	-	6.3µM
C/C(=N\NC(=O)c1ccncc1)c1cccs1	-	-[10 µM]	?	-	?
Fc1ccc2nc(Nc3ccccc3)sc2c1	-	-	?	-	-
COc1cc(C(C(=O)NC2CCCCC2)N(Cc2cccs2)C(=O)Cc2c[nH]c3ccccc23)cc(OC)c1OC (stereo unspecified)	-	-	14.6µM	-	-
Cc1cccc(OCC(=O)NCC(=O)N/N=C/c2cccnc2)c1	-	-	-	-	-
CCN(CC(=O)Nc1ccccc1Br)C1CCCCC1	-	-	-	?	-
COc1ccc(C(=O)NCC(=O)OCCOc2ccc(Cl)cc2)cc1OC	-	.	-	-	.
O=C(O)CCC(=O)N1N=C(c2ccc(Br)cc2)CC1c1cccc(Br)c1 (stereo unspecified)	-[1.84 µM]	-	-	-	-
O=C(O)c1ccc(/C=N/Nc2cccc(C(F)(F)F)c2)cc1	-	-	?	-	?
Cc1cccn2c(=O)c3cc(C(=O)NCCN4CCOCC4)c(=N)n(CCCN4CCOCC4)c3nc12	1.2µM	-	-	?	-
COc1ccc(CNC(=O)c2nn(C)c3c2CS(=O)(=O)c2ccccc2-3)cc1	-	-	-	-	-
O=C(N/N=C/c1ccc(O)cc1O)c1ccc(CN2C(=O)c3cccc4cccc2c34)cc1	?	-	2.91µM	?	-
O=C(NC(=S)Nc1ccc(Cl)c(C(=O)O)c1)c1cccc(COc2ccccc2)c1	-	-	-	-	?
COc1ccc(CNC(=O)COc2ccc(F)cc2)cc1	-	-	-	-	-
O=C(CN1C(=O)CCSc2ccc(S(=O)(=O)N3CCCC3)cc21)Nc1ccccc1	-	-	-	-	-
SMILES	SW480 rerep	VP16 counter	ELG1 repair inh	MCF10A rerep	RORg inh
COc1ccccc1OC(C)C(=O)N(Cc1ccco1)C1CCS(=O)(=O)C1 (stereo unspecified)	-	-	-	-	-
CN(Cc1ccccc1)S(=O)(=O)CCNC(=O)c1ccc2c(c1)OCO2	-	.	-	-	.
CCOC(=O)N1CCN(C(=O)c2ccc3c(=O)n(Cc4ccccc4)c(=S)[nH]c3c2)CC1	-	?	-	-	13µM
CC1(C)C2CCC(C2)C1(C)NC(=O)CNCC1CCCCC1 (stereo unspecified)	-	-	-	-	-
Cc1cc(=O)n2c(sc3ccccc32)c1C#N	23.1µM	-	-	?	-
O=C(NC(=S)NNC(=O)c1cnccn1)c1ccc(Cl)cc1	-	-	-	-	-
CCn1c([N+](=O)[O-])nc2c1c(=O)[nH]c(=O)n2C	8.2µM	18µM	?	5.8µM	0.56µM
O=C1NCCCCC1NS(=O)(=O)c1cccc(C(F)(F)F)c1 (stereo unspecified)	-	-	-	-	-
CCn1c(COc2ccccc2C)nc2ccccc21	-	?	?	-	?
